Results as given in the supplement of paper PMC11732987, “Enantioselective OTUD7B fragment discovery through chemoproteomics screening and high-throughput optimisation” (Communications Chemistry, 2025).
Unmarked numbers belong to inactive results.

Molecular target: COPS5 (UniProt Q92905)
Test: log2 ratio of Biotin-Ahx-Ub-VS probe labelling (fragment/DMSO); higher = less target engagement (more negative = stronger competition), active = hit call of the paper (q ≤ 0.05, log2 ratio ≤ -1)
Details: compound concentration: 200 uM; treatment time: 3 h
Protocol: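 Competitive ABPP in HEK293T cell lysate. Lysates were treated with each chloroacetamide fragment at 200 µM for 3 h, then with Biotin-Ahx-Ub-VS (0.5 µM, 1 h), NeutrAvidin-enriched and analysed by diaPASEF LC-MS/MS. Protein LFQ was median-normalised; average log2 ratio is fragment/DMSO from an unpaired t-test (n=3 treated, n=44 DMSO). Hits: q ≤ 0.05, log2 ratio ≤ -1, unique peptides ≥ 2.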

Chain of COPS5 (Q92905 whole entry, looked up, the tested form may be a part): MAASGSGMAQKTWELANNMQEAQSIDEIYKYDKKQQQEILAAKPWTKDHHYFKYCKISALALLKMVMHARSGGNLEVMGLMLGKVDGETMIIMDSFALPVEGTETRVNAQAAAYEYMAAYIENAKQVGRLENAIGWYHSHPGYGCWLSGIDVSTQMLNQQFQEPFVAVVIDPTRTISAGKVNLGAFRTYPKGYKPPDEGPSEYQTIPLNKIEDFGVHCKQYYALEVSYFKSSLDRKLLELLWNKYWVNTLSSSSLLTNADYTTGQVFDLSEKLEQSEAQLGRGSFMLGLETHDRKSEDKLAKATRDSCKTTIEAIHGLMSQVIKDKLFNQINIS

Structure (SMILES) | log2 ratio of Biotin-Ahx-Ub-VS probe labelling
O=C(CCl)N1CCC(c2nc3ccccc3o2)CC1 | -0.0083
O=C(CCl)NCCC1=CCCCC1 | 0.0168
Cc1ccc(C(=O)NCCNC(=O)CCl)cc1 | -0.05
Cc1ccc2nnc(CNC(=O)CCl)n2c1 | -0.118
Cc1cc(C(=O)NC2CCN(C(=O)CCl)CC2)no1 | 0.0469
O=C(CCl)N1CCC(O)(Cc2ccc(F)cc2)C1 (configuration not stated) | 0.0199
CCN(Cc1ccc(C#N)cc1F)C(=O)CCl | -0.0333
